# Most compounds without a hit are left out; they make up all but 2.2% or so of the library.
# LGR2 inh – blocks bursicon-induced cAMP signaling via Drosophila LGR2; AID 720647; 380,000 tested, 0.35% active; inhibition, % at 9.99 µM; HEK293 LGR2, CRE-luciferase, bursicon-stimulated, 4 h;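 active = drop in luminescence signal, shown as inhibition above about 50% in the replicate tests, limit read from the data, passing the limit was not always enough; inconclusive = probably only some replicates passing the limit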;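 note: agonist challenge used bursicon conditioned medium at about half maximal strength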
# MITF TRPM1 inh – reduces MITF-dependent TRPM1 promoter luciferase signal. SK-MEL-5 TRPM1 promoter luciferase, 24 h. inhibition, % at 12.5 µM. 330,000 tested, 0.83% active. AID 488899;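 active = mean inhibition across replicates of 60% or more, whatever share of single replicates reaches that level; inconclusive = some that reach 60%, reason not given; inactive = mean inhibition across replicates below 60%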
# EWS-Fli block – EWS/Fli transcriptional activity inhibition; A673 NR0B1-luciferase reporter, viability-normalised; inhibition, % at 12.6 µM; 350,000 tested, 0.67% active; AID 651661;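 active = mean inhibition of at least 50% after viability correction, with every replicate also passing that limit; inconclusive = mean reaches 50% but only one of two replicates passes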;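 note: firefly luciferase signal divided by Alamar Blue viability fluorescence both relative to DMSO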
# Shn3 3UTR inh – reduces Shn3 3'UTR luciferase signal in osteoblasts; Clone20 osteoblast Shn3 3'UTR firefly luciferase, 24 h; inhibition, % at 12.5 µM; 360,000 tested, 0.52% active;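 active = mean inhibition of at least 75% with every replicate also reaching 75%; inconclusive = mean inhibition at least 75% but some replicate below; inactive = mean inhibition below 75%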;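 note: 0% = median of neutral control wells and 100% = pilot-screen positive control compound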
# EBV LMP1 NFkB – inhibitors of Epstein-Barr LMP1-induced NF-kappaB reporter; LMP1-induced NF-kappaB luciferase reporter cells, luminescence; inhibition, % at 12.5 µM; 350,000 tested, 0.69% active; AID 504558; in the data active = inhibition above about 41%; inconclusive = no clear call, values can overlap the other calls;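 note: 0% = neutral control wells and 100% = reference inhibitor control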
# PAX8 inh HTS – inhibitors of PAX8 transcriptional activity in RMG-I cells; RMG-I TPO-luciferase reporter, SteadyGlo, 24 h; inhibition, % at 12.6 µM; 360,000 tested, 1.2% active;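 active = mean replicate inhibition at least 60% with every replicate also reaching 60%; inconclusive = only one of the two criteria is met; inactive = mean below 60% and not all replicates reaching 60%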;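 note: luciferase light reporting Pax8 driven TPO promoter activity; plate controls were median of neutral control wells for no effect and mitoxantrone controls for full effect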
# Active calls of the source: *; ? = inconclusive; . = no result shown.
SMILES,LGR2 inh,MITF TRPM1 inh,EWS-Fli block,Shn3 3UTR inh,EBV LMP1 NFkB,PAX8 inh HTS
COC1=CC(=O)c2c(ccc3ncnc(N)c23)C1=O,96*,113*,40,97*,83*,104*
C#CC(=O)N(c1cccc(OC)c1)C(C(=O)NC1CCCC1)c1cccs1 (stereo unspecified),104*,107*,44,100*,96*,.
CC(=O)Nc1ccc(NC2=Nc3ccccc3N3C2=Nc2c(c(C)nn2-c2ccccc2)C3c2ccccc2)cc1 (stereo unspecified),2,79*,.,14,?,-5
COc1ccccc1NC(=O)N[C@@H]1C=C[C@@H](CC(=O)N[C@@H](C)c2ccccc2)O[C@@H]1CO,12,.,1,.,.,1
O=C(Nc1nc(-c2cc(Cl)sc2Cl)cs1)c1ccc(Br)s1,.,0,.,-1,44*,-2
CCCC(=O)Nc1ccc2c(c1)C(=O)N(C)[C@@H]1CC[C@@H](CC(=O)NCCOC)O[C@@H]1CO2,1,.,-1,.,.,-7
COc1cccc(-c2cc(C(=O)Nc3cccc(O)c3)no2)c1,79*,-17,.,14,-7,.
C[C@@H]1CN([C@@H](C)CO)C(=O)c2cc(NS(=O)(=O)c3ccc(F)cc3)ccc2O[C@@H](C)CCCCO[C@H]1CN(C)S(=O)(=O)c1ccc(F)cc1,-1,.,10,.,.,7
CO[C@@H]1CC[C@H]2CCN(C)C(=O)[C@@H](C)[C@H](OC)CN(C)C(=O)c3cccc(C#N)c3OC[C@@H]1O2,-3,.,-16,.,.,-1
CC(C)C[C@@H](CO)N(Cc1ccccc1)S(=O)(=O)N(Cc1ccccc1)[C@H](CO)CC(C)C,30,-2,.,?,3,.
CO[C@@H]1CN(C)C(=O)c2cc(NS(C)(=O)=O)ccc2OC[C@@H](C)NC[C@@H]1C,3,.,.,.,.,.
CCOC(=O)c1c(-c2ccccc2)oc2ccc(OCC(O)CNCCN(C)C)cc12 (stereo unspecified),2,66*,22,15,5,36
O=C(Nc1nc(-c2ccccn2)cs1)c1ccco1,14,6,-1,35,10,-20
CCC(=O)Nc1ccc2c(c1)C(=O)N(C)[C@H]1CC[C@@H](CC(=O)NCCN3CCCCC3)O[C@@H]1CO2,3,.,6,.,.,0
C=C(CC)C(=O)c1ccc(OCC(=O)O)c(Cl)c1Cl,15,-6,10,-13,0,81*
Cc1cc(C)nc(/N=C(\N)Nc2ccc(OCc3ccccc3)cc2)n1,37,58,33,73,-5,54
Cn1nnnc1Sc1ncnc2scc(-c3ccccc3C(F)(F)F)c12,?,43,5,-10,4,49
C[C@H]1CN([C@@H](C)CO)C(=O)c2cc(-c3ccc(C#N)cc3)cnc2O[C@@H]1CN(C)Cc1cncnc1,16,.,23,.,.,.
C[C@H]1CN([C@@H](C)CO)C(=O)c2cc(-c3cccc(C#N)c3)cnc2O[C@@H]1CN(C)Cc1ccncc1,11,.,-23,.,.,.
O=C(O)C1(Nc2ccccc2Cl)CCCC1,-19,10,-1,93*,1,18
CCCCNC(=S)Nc1ccc2nc3n(c(=O)c2c1)CCCCC3,-11,-1,-23,-12,0,-18
CN(C)c1ccc(/C=N/N=C/c2ccccc2O)cc1,56*,1,.,7,-40,-85
COc1ccc(Nc2nc(N3CCCCC3)c3ccccc3n2)cc1,.,7,.,83,11,.
CN1C(=O)c2cc(NC(=O)c3ccc(Cl)cc3)ccc2OC[C@@H]2O[C@H](CC(=O)NCc3cccc(F)c3)CC[C@@H]21,-7,.,9,.,.,37
O=C(/C=C\Nc1ccccn1)c1ccccc1,.,28,.,16,33,.
SMILES,LGR2 inh,MITF TRPM1 inh,EWS-Fli block,Shn3 3UTR inh,EBV LMP1 NFkB,PAX8 inh HTS
COc1ccc(NC(=O)N(C)C[C@H]2Oc3ccc(NS(C)(=O)=O)cc3C(=O)N([C@@H](C)CO)C[C@@H]2C)cc1,-4,.,-5,.,.,.
c1csc(C2=Nn3c(nnc3-c3ccncc3)SC2)c1,.,-13,.,24,-1,.
O=C(CCl)N(c1ccccc1)c1ccccc1,12,47,40,-4,1,?
O=C(Cc1ccc(F)cc1)OCC(=O)N1CCN(S(=O)(=O)c2ccc(Cl)cc2)CC1,8,-2,-10,2,-2,101*
O=c1c2ccccc2ncn1-c1ccc2c(c1)OCCO2,-36,-40,.,-22,0,.
Cc1noc(C)c1NC(=O)Nc1ccc2c(c1)C(=O)N([C@H](C)CO)C[C@@H](C)[C@@H](CN(C)Cc1ccccc1)OCCCC[C@@H](C)O2,-2,.,0,.,.,-7
CC(=O)O[C@H]1C(=O)[C@@]2(C)[C@H]([C@H](OC(=O)c3ccccc3)[C@]3(O)C[C@H](OC(=O)[C@H](O)C(NC(=O)c4ccccc4)c4ccccc4)C(C)=C1C3(C)C)[C@]1(OC(C)=O)CO[C@@H]1C[C@@H]2O (stereo partly specified),7,22,66*,33,20,36
Cc1cc(NCCCn2ccnc2)n2ncc(-c3ccccc3)c2n1,.,58,.,46,50*,.
C[C@@H]1CN([C@@H](C)CO)S(=O)(=O)c2ccc(C#Cc3ccc(F)cc3)cc2O[C@H]1CN(C)C(=O)CN(C)C,12,.,59*,.,.,.
Cc1ccc(C(=O)NC2CCCCCCC2)c(Cl)c1,80*,12,56*,-6,8,6
C[C@@H]1CN([C@@H](C)CO)C(=O)c2cccc(NC(=O)c3ccc(-c4nccs4)cc3)c2O[C@H]1CN(C)Cc1ccc2c(c1)OCO2,18,.,3,.,.,.
C[C@H]1CN([C@@H](C)CO)S(=O)(=O)c2ccc(/C=C/c3ccccc3)cc2O[C@@H]1CN(C)Cc1ccc(C(=O)O)cc1,9,.,-3,.,.,.
C[C@@H]1CN([C@H](C)CO)C(=O)Cc2cc(NC(=O)Nc3ccc(F)cc3)ccc2O[C@H]1CN(C)C(=O)Nc1ccc(C(F)(F)F)cc1,-6,.,27,.,.,80*
C[C@@H]1CCCCO[C@H](CN(C)C(=O)c2ccccc2)[C@@H](C)CN([C@@H](C)CO)C(=O)c2cc(NC(=O)Nc3ccc(C(F)(F)F)cc3)ccc2O1,-7,.,-7,.,.,94*
C[C@@H]1CCCCO[C@@H](CN(C)Cc2ccc(Cl)c(Cl)c2)[C@@H](C)CN([C@H](C)CO)C(=O)c2cc(NC(=O)Nc3ccccc3)ccc2O1,24,.,-3,10,.,14
C[C@@H]1CN([C@@H](C)CO)S(=O)(=O)c2ccc(/C=C/c3ccccc3)cc2O[C@@H]1CN(C)Cc1ccc(C(=O)O)cc1,21,.,2,-5,55*,1
Cn1c(=O)c(C(=O)NNC(=O)c2ccccc2F)c(O)c2ccccc21,-9,4,6,4,-11,21
COc1ccccc1NS(=O)(=O)c1cccc(C(=O)N/N=C/c2ccc([N+](=O)[O-])o2)c1,21,86*,50,53,-55,93*
Cc1ccc(NC(=O)Cn2nc(C)c3ccccc3c2=O)cc1F,.,3,.,-2,44*,2
O=C(NNC(=O)c1cccnc1SCc1cccc([N+](=O)[O-])c1)c1ccccn1,20,42,11,96*,31,46
CCCNC(=O)C[C@H]1CC[C@@H]2[C@H](COc3ccc(NC(=O)Nc4cccc(C)c4)cc3C(=O)N2C)O1,-20,.,-12,.,.,5

# Bioassay records: PubChem, Broad Institute
